What follows are compounds tested on Mast/stem cell growth factor receptor Kit (Homo sapiens), P10721 [T670I]. Conditions: at 1 µM.
Sequence of Mast/stem cell growth factor receptor Kit (Homo sapiens), P10721 [T670I] (P10721 whole entry T670I): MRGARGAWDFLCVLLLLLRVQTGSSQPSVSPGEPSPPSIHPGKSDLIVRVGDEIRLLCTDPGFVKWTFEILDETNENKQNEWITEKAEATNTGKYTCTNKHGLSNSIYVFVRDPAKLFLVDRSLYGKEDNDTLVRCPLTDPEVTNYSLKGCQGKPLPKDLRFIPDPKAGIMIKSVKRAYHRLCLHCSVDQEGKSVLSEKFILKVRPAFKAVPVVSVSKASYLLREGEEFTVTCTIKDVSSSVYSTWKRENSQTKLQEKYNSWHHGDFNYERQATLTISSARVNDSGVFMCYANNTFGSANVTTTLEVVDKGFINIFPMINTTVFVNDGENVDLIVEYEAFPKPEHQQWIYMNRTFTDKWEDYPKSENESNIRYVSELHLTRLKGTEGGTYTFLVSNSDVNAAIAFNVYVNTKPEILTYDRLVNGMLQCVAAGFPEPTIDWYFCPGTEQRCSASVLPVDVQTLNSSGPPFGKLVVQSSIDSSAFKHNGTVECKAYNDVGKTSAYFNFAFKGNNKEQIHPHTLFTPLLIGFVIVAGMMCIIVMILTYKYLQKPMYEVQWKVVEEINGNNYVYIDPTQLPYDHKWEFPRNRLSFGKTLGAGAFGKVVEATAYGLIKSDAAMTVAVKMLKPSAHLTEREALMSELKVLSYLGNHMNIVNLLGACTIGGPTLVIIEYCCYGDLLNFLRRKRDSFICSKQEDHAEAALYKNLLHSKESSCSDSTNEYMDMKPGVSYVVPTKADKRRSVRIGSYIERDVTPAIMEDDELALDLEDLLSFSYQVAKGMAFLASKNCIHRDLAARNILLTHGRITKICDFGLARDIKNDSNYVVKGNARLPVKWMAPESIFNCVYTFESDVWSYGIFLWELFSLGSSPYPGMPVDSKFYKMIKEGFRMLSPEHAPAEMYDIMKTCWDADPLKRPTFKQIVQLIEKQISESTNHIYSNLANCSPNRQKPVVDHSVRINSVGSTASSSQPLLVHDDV
With N#Cc1c(NC(=O)c2cccc3ccccc23)sc2c1CCCC2 the inhibition was 1.87%.
COc1cc(C=NNc2ncnc3c2cnn3-c2ccccc2)ccc1O gave an inhibition of 37.6%.
CC(C)=Cc1cccc2c1/C(=N/Nc1ccc(S(N)(=O)=O)cc1)C(=O)N2 showed an inhibition of 52.1%.
Cc1ccc(NC(=O)c2ccnc(N3CCCC3)c2)cc1-c1ccc(C(=O)NCC2CC2)cc1 gave an inhibition of 3.2%.
Work on Nc1nc(-c2ccc3c(c2)C(=Cc2cc(Br)c(O)c(Br)c2)C(=O)N3)cs1 yielded an inhibition of -1.52%.
CS(=O)(=O)CCNCc1ccc(-c2ccc3ncnc(Nc4ccc(OCc5cccc(F)c5)c(C(F)(F)F)c4)c3c2)o1 showed an inhibition of 4.53%.
In the case of COc1ccc(-c2coc3ncnc(N)c23)cc1, the inhibition is reported as 1.89%.
Work on CCCN1CCC=C(c2ccc(Nc3nc(Nc4ccccc4C(N)=O)c4cc[nH]c4n3)c(C)c2)C1 yielded an inhibition of 0.85%.
In the case of O=C1NC(=O)C(c2cccc(Cl)c2)=C1Nc1ccc(O)c(Cl)c1, the inhibition is reported as -2.14%.
Compound COc1cc2ncn(-c3cc(O[C@H](C)c4ccccc4Cl)c(C(N)=O)s3)c2cc1OC has an inhibition of 32.1%.
Compound CC1=C(C(=O)Nc2ccc3[nH]ncc3c2)C(c2ccc3ccccc3c2)CC(=O)N1 (stereo unspecified) has an inhibition of 2.53%.
O=C1NC(=O)C(c2ccc(Cl)cc2)=C1Nc1ccc(Cl)c(C(=O)O)c1 showed an inhibition of -1.49%.
In the case of c1cnn2ncc(-c3ccnc(Nc4ccc5c(c4)OCCO5)n3)c2c1, the inhibition is reported as 93.3%.
In the case of COc1cc2ncn(-c3cc(O[C@@H](C)c4ccccc4Cl)c(C(N)=O)s3)c2cc1OC, the inhibition is reported as 5.54%.
CCn1c(-c2nonc2N)nc2c(C#CC(C)(C)O)nc(CN3CCCC3)cc21 gave an inhibition of -3.13%.
For CCn1c(-c2nonc2N)nc2ccncc21, the inhibition was 3.05%.
